For eight compounds, Potency results are on record in PubChem BioAssay (Tox21).

Records with an inconclusive call do not appear. Calls of active or inactive are those of the source. Unless noted, calls follow the shape of the full dose curve.

A short description of assay [1]: Nuclear factor erythroid 2-related factor 2/antioxidant responsive element (Nrf2/ARE) small molecule agonists: luciferase reporter gene qHTS assay in human keratinocytes (AID 1919969). Also: nearly all actives have a fitted effect of over 35% in size. Also: potency is read from the fitted curve at half-maximal effect. A general note: In a reporter assay the amount or activity of a reporter protein is the signal.
Assay [2] deals with Gonadotropin-releasing hormone receptor (Homo sapiens) (UniProt P30968). Briefly: Human gonadotropin-releasing hormone receptor (GnRHR) small molecule agonists, calcium flux assay in GnRHR-HEK293 cells (AID 1920063). Also: nearly all actives have a fitted effect of over 35% in size. The method, boiled down: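 HEK293 cells stably expressing human GnRHR were plated 18 h at 37 °C, loaded with calcium dye 1 h at 37 °C, then given compound in agonist mode; fluorescence (Ex/Em 480/540) read kinetically for 3 min at 1 s intervals.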
Gonadotropin-releasing hormone receptor (Homo sapiens), sequence (P30968 whole entry, looked up): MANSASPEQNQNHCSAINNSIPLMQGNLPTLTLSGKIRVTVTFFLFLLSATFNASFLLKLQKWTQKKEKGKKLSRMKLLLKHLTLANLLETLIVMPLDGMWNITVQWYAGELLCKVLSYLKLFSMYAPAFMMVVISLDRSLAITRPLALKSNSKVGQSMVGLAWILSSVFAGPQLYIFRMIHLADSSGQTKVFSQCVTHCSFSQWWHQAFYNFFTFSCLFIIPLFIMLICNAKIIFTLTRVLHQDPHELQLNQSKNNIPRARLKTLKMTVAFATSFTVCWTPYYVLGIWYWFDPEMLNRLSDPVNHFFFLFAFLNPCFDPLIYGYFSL
In general terms: Calcium assays in cells follow changes in intracellular calcium, usually with a dye or a luminescent sensor.

Assay [3] concerns the target KiSS-1 receptor (Homo sapiens) (UniProt Q969F8). Description: Human kisspeptin (KISS1R) small molecule agonists, calcium flux assay in KISS1R-HEK293 cells (AID 1920064; active = well fitted activation curve with a large enough effect in the repeat runs). The method, boiled down: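 HEK293 cells stably expressing human KISS1R were plated 18 h at 37 °C, loaded with calcium dye for 1 h at 37 °C, then given compound by pin tool. Fluorescence (Ex/Em 480/540) was read kinetically for 3 min.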

Assay [4] can be described thus: G protein-coupled receptor (GPCR) small molecule agonists, calcium flux assay: HEK293 wild type cell line counter screen (AID 1920065). The method, boiled down:
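Cells were plated and cultured 18 h at 37 C/5% CO2, then loaded with calcium dye for 1 h at 37 C. Compounds in DMSO were pin-transferred in agonist mode, and fluorescence (Ex/Em 480/540) was read kinetically for 3 min at 1 s intervals.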

The nature of assay [5]: p53 small molecule agonists, cell-based qHTS assay with human liver microsomes (AID 1963577).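 Also: p53 response element beta-lactamase reporter cells with liver microsomes plus NADPH.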 The method, boiled down:
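p53RE-bla cells; 5 h settle, 37 C/5% CO2; cpd + HLM 0.5 mg/mL + NADPH 0.5 mg/mL (final); 16 h 37 C; LiveBLAzer 2 h RT dark; fluorescence readout.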
A general note: qHTS replaces the single test concentration by a dilution series.

Assay [6] is described as follows: p53 small molecule agonists, cell-based qHTS assay with rat liver microsomes (AID 1963578). The method, boiled down:
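Rat liver microsome activation: microsomes 0.5 mg/mL, NADPH 0.5 mg/mL final; p53RE-bla cells, 16 h 37 C; LiveBLAzer readout, 2 h RT dark.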

A short description of assay [7]: p53 small molecule agonists, cell-based qHTS assay with human liver microsomes: qHTS cell viability counter screen (AID 1963579). Also: nearly all actives have a fitted effect of over 45% in size. Put shortly:
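Luminescent CellTiter-Glo read-out, 30 min at room temperature, gauged cytotoxicity in p53RE-bla cells exposed 16 h at 37 C to DMSO-dissolved compounds with metabolic activation by human liver microsomes and NADPH, each 0.5 mg/mL final.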

Assay [8] can be described thus: p53 small molecule agonists, cell-based qHTS assay (AID 1963582; active = well fitted activation curve with a large enough effect in the signal ratio in the repeat runs, not every such curve was filed as active; the % refers to the signal ratio). The method, boiled down:
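p53RE-bla beta-lactamase reporter cells rested 5 h at 37 C/5% CO2, then received compounds in DMSO by pin transfer and were incubated 16 h at 37 C. LiveBLAzer B/G FRET substrate was loaded for 2 h at room temperature before fluorescence reading.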

The target in assay [9] is 5-hydroxytryptamine receptor 2A (Homo sapiens) (UniProt P28223). Briefly: 5-hydroxytryptamine receptor 2A (HTR2A) small molecule antagonists, cell-based qHTS assay (AID 1963586). Also: nearly all actives have a fitted effect of over 45% in size. Put shortly:
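Antagonist-mode intracellular calcium assay: DOI (4 nM) added after 5 min compound pre-incubation at room temperature to dye-loaded HTR2A-CHO cells. Fluorescence followed for 3 min, sampled every second.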

Assay [10] shares this target. Briefly: 5-hydroxytryptamine receptor 2A (HTR2A) small molecule agonists, cell-based qHTS assay (AID 1963587). Also: nearly all actives have a fitted effect of over 30% in size. The method, boiled down: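 Kinetic calcium-flux fluorescence (2 min, 1 sec intervals) after compound addition in agonist mode. HTR2A-CHO cells were cultured 18 h, then dye-loaded 1 h at 37 C.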
Assay [11] addresses Muscarinic acetylcholine receptor M1 (Homo sapiens) (UniProt P11229). Briefly: Cholinergic receptor muscarinic 1 (CHRM1) small molecule antagonists, cell-based qHTS assay (AID 1963588). Also: nearly all actives have a fitted effect of over 40% in size. The method, boiled down: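 CHRM1-CHO calcium-flux assay, antagonist mode. Cells were seeded 18 h, dye-loaded 1 h at 37 C and given compound for 5 min at RT, then acetylcholine was added at 50nM. FDSS fluorescence was read 3 min; 15 concentrations, three runs.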

For assay [12] the target is unchanged. Description: Cholinergic receptor muscarinic 1 (CHRM1) small molecule agonists, cell-based qHTS assay (AID 1963589). Also: nearly all actives have a fitted effect of over 35% in size. Put shortly:
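CHO cells stably expressing human CHRM1, seeded 18 h at 37 C/5% CO2, dye-loaded 1 h at 37 C, then given compound in agonist mode; intracellular calcium fluorescence read kinetically at 1 s intervals. Fifteen concentrations, three independent runs.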

Assay [13] can be described thus: cAMP Responsive Elements (CRE) small molecule agonists, cell-based qHTS assay (AID 1963590). Put shortly:
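CRE-bla HEK 293T cells in DMEM with 10% dialyzed FBS, NEAA, pyruvate and 25 mM HEPES were plated 18 h at 37 C/5% CO2, then exposed to compounds in DMSO for 3 h before LiveBLAzer B/G FRET substrate addition.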

Assay [14] is described as follows: cAMP Responsive Elements (CRE) small molecule antagonists, cell-based qHTS assay (AID 1963591; active = well fitted inhibition curve with a large enough effect in the signal ratio in the repeat runs, not every such curve was filed as active; the % refers to the signal ratio). The method, boiled down:
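CRE-bla HEK293T cells were plated 18 h at 37 °C/5% CO2, pinned with compound in DMSO, then stimulated with NKH477 at 0.25 uM final for 3 h. LiveBLAzer B/G FRET substrate was added and plates incubated 2 h at room temperature.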

Assay [15] deals with Beta-2 adrenergic receptor (Homo sapiens) (UniProt P07550). Briefly: Adrenergic beta2 receptor (ADRB2) small molecule antagonists, cell-based qHTS assay (AID 1963592). Also: series mostly up to about 92 µM; nearly all actives have a fitted effect of over 50% in size. Put shortly:
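Cells (CHO, stable ADRB2 overexpression) incubated 18-20hr at 37C; compounds added from DMSO; agonist mix (1nM isoproterenol, 100uM IBMX, 25uM Ro-20-1724) added; 0.5hr RT; d2-cAMP and anti-cAMP-cryptate added; 1hr RT; 665/615 nm read.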

The target in assay [16] is D(2) dopamine receptor (Homo sapiens) (UniProt P14416). Description: Dopamine D2 receptor (DRD2) small molecule agonists, cell-based qHTS assay (AID 1963594). Also: nearly all actives have a fitted effect of over 35% in size. The method, boiled down:
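cAMP accumulation in DRD2-HEK293 cells measured by HTRF after 1 h detection; compounds added 10 min before NKH477 (200nM […]) forskolin-analogue stimulation, 30 min at room temperature, with Ro20-1724 present at 0.1 mM final.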

Assay [17] has the same target. Briefly: Dopamine D2 receptor (DRD2) small molecule antagonists, cell-based qHTS assay (AID 1963595; active = well fitted inhibition curve with a large enough effect in the signal ratio in the repeat runs, with a control signal flat; the % refers to the signal ratio). Put shortly:
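DRD2-HEK293; 0.1 mM Ro20-1724; cpd 10 min RT; NKH477 200 nM + quinpirole 12 nM, 30 min RT; HTRF cAMP (cAMP-d2/anti-cAMP cryptate), 665/620 nm ratio after 1 h.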

Assay [18] is described as follows: p53 small molecule agonists, cell-based qHTS assay: qHTS cell viability counter screen (AID 1963581). Also: nearly all actives have a fitted effect of over 45% in size. Put shortly: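 p53RE-bla HCT-116 cells were exposed to compounds for 16 h at 37 C; after the beta-lactamase FRET read in the same wells, CellTiter-Glo was added and luminescence (intracellular ATP) read after 30 min at room temperature.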
Assay [19] has as its target Beta-2 adrenergic receptor (Homo sapiens) (UniProt P07550). Briefly: Adrenergic beta2 receptor (ADRB2) small molecule agonists, cell-based qHTS assay (AID 1963593).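 Also: CHO cells stably overexpressing human ADRB2.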 Put shortly:
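CHO cells stably over-expressing ADRB2 were plated overnight at 37C, then dosed with compounds plus a stimulation mix containing 100uM IBMX and 25uM Ro-20-1724 for 0.5hr at room temperature. cAMP was measured by HTRF competition, 1hr.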

Assay [20] in a line: p53 small molecule agonists, cell-based qHTS assay with rat liver microsomes: qHTS cell viability counter screen (AID 1963580). Also: nearly all actives have a fitted effect of over 45% in size. The method, boiled down:
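Intracellular ATP, by CellTiter-Glo luminescence, defines viability. HCT-116 p53RE-bla cells, 4,000 per well, were compound-treated in the presence of rat liver microsomes and NADPH for 16 h at 37 C.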

Beta-2 adrenergic receptor (Homo sapiens), sequence (P07550 whole entry, looked up): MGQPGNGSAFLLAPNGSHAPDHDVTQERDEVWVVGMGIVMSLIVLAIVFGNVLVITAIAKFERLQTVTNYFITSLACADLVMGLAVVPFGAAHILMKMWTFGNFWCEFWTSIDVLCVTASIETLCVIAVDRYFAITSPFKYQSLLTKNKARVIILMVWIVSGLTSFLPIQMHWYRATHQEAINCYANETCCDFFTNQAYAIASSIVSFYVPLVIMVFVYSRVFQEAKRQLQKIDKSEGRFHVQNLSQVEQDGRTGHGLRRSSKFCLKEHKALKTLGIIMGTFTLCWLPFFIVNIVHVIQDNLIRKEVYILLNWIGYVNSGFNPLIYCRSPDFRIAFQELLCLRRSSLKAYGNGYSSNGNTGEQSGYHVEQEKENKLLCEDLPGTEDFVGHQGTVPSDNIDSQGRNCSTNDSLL
KiSS-1 receptor (Homo sapiens), sequence (Q969F8 whole entry, looked up): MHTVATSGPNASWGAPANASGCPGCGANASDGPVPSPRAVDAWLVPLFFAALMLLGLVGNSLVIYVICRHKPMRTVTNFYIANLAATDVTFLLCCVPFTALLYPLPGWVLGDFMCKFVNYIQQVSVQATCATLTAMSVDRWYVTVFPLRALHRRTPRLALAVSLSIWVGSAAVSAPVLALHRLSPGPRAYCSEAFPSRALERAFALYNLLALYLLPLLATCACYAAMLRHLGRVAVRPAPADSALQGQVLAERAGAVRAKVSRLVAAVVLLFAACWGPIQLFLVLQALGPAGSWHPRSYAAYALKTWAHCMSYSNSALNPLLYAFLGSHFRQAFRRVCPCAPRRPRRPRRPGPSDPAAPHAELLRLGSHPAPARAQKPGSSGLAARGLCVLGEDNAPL
5-hydroxytryptamine receptor 2A (Homo sapiens), sequence (P28223 whole entry, looked up): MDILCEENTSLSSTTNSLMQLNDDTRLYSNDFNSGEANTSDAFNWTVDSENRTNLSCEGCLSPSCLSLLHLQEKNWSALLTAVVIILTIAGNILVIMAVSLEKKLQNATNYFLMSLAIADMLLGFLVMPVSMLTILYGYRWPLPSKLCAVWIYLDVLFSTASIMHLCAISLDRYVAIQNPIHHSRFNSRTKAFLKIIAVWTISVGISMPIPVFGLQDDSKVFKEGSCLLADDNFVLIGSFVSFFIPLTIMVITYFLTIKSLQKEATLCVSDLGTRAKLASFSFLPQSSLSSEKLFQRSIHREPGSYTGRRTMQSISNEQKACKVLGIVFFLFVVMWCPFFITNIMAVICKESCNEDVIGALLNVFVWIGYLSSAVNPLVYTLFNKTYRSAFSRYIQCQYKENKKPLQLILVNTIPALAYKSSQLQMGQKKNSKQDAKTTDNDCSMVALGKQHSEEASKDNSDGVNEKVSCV
D(2) dopamine receptor (Homo sapiens), sequence (P14416 whole entry, looked up): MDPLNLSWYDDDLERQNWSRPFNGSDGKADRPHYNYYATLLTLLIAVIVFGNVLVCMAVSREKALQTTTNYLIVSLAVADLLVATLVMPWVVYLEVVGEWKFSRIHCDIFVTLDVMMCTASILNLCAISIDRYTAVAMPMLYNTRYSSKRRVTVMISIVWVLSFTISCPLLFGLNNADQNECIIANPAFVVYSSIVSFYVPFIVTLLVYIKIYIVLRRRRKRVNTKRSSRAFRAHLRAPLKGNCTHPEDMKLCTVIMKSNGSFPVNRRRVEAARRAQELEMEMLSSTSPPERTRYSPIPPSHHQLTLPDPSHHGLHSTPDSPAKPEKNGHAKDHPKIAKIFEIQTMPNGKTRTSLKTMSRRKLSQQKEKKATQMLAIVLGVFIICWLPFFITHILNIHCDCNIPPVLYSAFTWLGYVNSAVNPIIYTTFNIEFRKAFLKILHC
Muscarinic acetylcholine receptor M1 (Homo sapiens), sequence (P11229 whole entry, looked up): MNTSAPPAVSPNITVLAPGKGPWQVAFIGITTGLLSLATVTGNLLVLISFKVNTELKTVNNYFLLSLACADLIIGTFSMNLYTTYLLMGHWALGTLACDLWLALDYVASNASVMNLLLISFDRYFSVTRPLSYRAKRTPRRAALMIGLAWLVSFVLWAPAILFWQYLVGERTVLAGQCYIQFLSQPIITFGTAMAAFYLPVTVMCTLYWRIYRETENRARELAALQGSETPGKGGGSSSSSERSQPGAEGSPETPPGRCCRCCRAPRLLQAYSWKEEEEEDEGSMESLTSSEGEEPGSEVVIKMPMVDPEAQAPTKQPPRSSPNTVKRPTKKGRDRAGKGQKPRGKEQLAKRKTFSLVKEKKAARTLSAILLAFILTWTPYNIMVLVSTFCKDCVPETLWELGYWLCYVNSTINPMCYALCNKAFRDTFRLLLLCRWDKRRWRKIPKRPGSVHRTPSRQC

For the compound `CCC(C)c1cc([N+](=O)[O-])cc([N+](=O)[O-])c1O` (configuration not stated), the Potency result in assay [1], in assay [2], in assay [3], in assay [4], in [5] and in assay [6] was “inactive” in each case. Moreover, the Potency entry in assay [7], in assay [8], in assay [9], in assay [10], in [11] and in [12] was “inactive” throughout. Also, the Potency result in assay [13], in assay [14], in assay [15], in assay [16] and in assay [17] was “inactive” in each case.
Take `CCOC(=O)C1OC1(C)c1ccccc1` (configuration not stated): the Potency result in assay [1], in [2], in assay [3], in [4], in assay [5] and in assay [6] was “inactive” throughout. Further, the Potency result in assay [18], in [8], in assay [9], in [11], in assay [12] and in [13] was “inactive” in each case. Also, the Potency entry in assay [14], in assay [15], in [19], in assay [16] and in assay [17] was “inactive” each time.
As to `C=C(C)CCl`, the Potency result in assay [1], in [2], in assay [3], in assay [4], in [5] and in assay [6] was “inactive” in each case. The Potency result in assay [7], in assay [18], in assay [8], in assay [9], in assay [10] and in [11] was “inactive” throughout. Also, the Potency entry in [12], in assay [13], in [14], in [15], in [16] and in assay [17] was “inactive” each time.
For the compound `NNC(N)=S`, in assay [1], the Potency is 21.7 µM (active). For the same compound, the Potency result in assay [2], in assay [3], in [4], in assay [5], in [6] and in [18] was “inactive” throughout. Besides, the Potency entry in [8], in assay [9], in assay [10], in assay [11], in [12] and in assay [13] was “inactive” in each case. The Potency result in assay [14], in assay [15], in assay [19], in assay [16] and in assay [17] was “inactive” each time.
As for `Cn1cc[n+](C)c1` (tested in a mixture with another compound), the Potency result in assay [1], in assay [2], in assay [3], in [4], in [5] and in assay [6] was “inactive” in each case. The Potency result in assay [7], in assay [20], in assay [18], in assay [8], in [9] and in [10] was “inactive” in each case. Moreover, the Potency entry in [11], in assay [12], in assay [13], in [14], in assay [15] and in assay [16] was “inactive” each time. Also, the Potency entry in [17] was “inactive”.
Consider `O=S(=O)(O)C(F)(F)C(F)(F)C(F)(F)C(F)(F)C(F)(F)C(F)(F)F`, for which the Potency result in [1], in assay [2], in [3], in [4], in assay [5] and in assay [6] was “inactive” each time. Also, the Potency result in assay [7], in [20], in assay [18], in assay [8], in [9] and in assay [10] was “inactive” each time. In addition, the Potency entry in assay [12], in assay [13], in [14], in [15], in assay [16] and in assay [17] was “inactive” each time.
As to `CN(C)c1ccccc1`, the Potency result in [1], in assay [2], in [3], in assay [4], in assay [5] and in assay [20] was “inactive” each time. The Potency entry in assay [18], in assay [8], in [9], in assay [10], in assay [11] and in assay [12] was “inactive” in each case. Also, the Potency result in assay [13], in [14], in assay [15], in assay [16] and in assay [17] was “inactive” throughout.
In the case of `CC[C@H](N)c1ccccc1`, the Potency result in assay [1], in [2], in assay [3], in assay [4], in [5] and in [6] was “inactive” throughout. Also, the Potency result in assay [7], in assay [20], in assay [18], in [8], in [9] and in assay [10] was “inactive” each time. Further, the Potency result in assay [11], in [13], in assay [14], in assay [15], in assay [16] and in [17] was “inactive” in each case.
